Molecules are shown by their SMILES. About 2,100 (0.66%) of roughly 320,000 compounds were called active. The sample as a whole holds a higher share of actives than the screen did. Values without a mark were called inactive.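 The calls were made as follows: active = inhibition above the mean inhibition of all tested compounds plus 3 SD, set per campaign (cut at about 40% in these data); inactive = the rest.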

Inhibition data for 92 molecules are collected here from PubChem BioAssay AID2057 (The Scripps Research Institute Molecular Screening Center, 2009).

Induced myeloid leukemia cell differentiation protein Mcl-1 (Homo sapiens), sequence (Q07820 whole entry, looked up): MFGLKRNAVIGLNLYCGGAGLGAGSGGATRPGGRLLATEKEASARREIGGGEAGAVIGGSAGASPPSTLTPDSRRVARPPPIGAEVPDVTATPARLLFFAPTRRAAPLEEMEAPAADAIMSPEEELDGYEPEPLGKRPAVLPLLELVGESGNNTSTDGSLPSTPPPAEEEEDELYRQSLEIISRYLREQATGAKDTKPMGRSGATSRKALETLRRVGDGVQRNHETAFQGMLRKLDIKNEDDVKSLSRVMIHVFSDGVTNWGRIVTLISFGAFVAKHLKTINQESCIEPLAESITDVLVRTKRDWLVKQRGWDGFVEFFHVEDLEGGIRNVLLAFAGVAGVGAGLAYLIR

This test addresses Induced myeloid leukemia cell differentiation protein Mcl-1 (Homo sapiens) (UniProt Q07820). Kind of test: MCL1-BIM peptide interaction disruptors – biochemical, fluorescence polarization, primary screen (AID 2057).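 Also: 0% = DMSO wells and 100% = unlabeled Bim-BH3 peptide control; higher means more loss of mP so more displacement of Bim peptide.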 As to conditions: GST-MCL1 / FITC-Bim-BH3 fluorescence polarization; at 10.9 µM; hits give high values.
Broadly, the inhibition is the drop in the measured response relative to a control, in per cent. Consider `O=C1N[C@@H](Cc2ccccc2)C(=O)N2[C@@H]3N(S(=O)(=O)c4ccc(F)cc4)c4ccccc4[C@]3(Br)C[C@@H]12`, for which the inhibition was 8.03%.
The value for `O=C(Nc1ccc(C(=O)O)c(O)c1)c1ccccc1` was -1.25%; that for `COC(=O)c1sc(NC(=S)NC(=O)c2ccc(C)cc2)nc1C` was 98.3% (active).
For the molecule `CCN1CCN(CC(=O)c2cc(OC)c(OC)c(OC)c2)CC1`, the inhibition was 0.87%.
As for `Cc1cc(CNC(=O)C2CCC(=O)N(CCc3ccc(Cl)cc3)C2)no1` (configuration not stated), the inhibition was 2.34%.
The value for `C=C1c2c(Cl)ccc(O)c2C(O)=C2C(=O)[C@]3(O)C(O)=C(C(N)=O)C(=O)[C@@H](N(C)C)[C@@H]3[C@@H](O)C12` (some centres not stated) was 87.2% (active).
The value for `C[N+](C)(CCCCCC[N+](C)(C)CCCN1C(=O)c2cccc3cccc(c23)C1=O)CCCN1C(=O)c2cccc3cccc(c23)C1=O` was -10.5%; that for `CCOc1ccc(C2C3=C(CCCC3=O)N(CC(=O)O)C3=C2C(=O)CCC3)cc1` was 17.6%.
The value for `Cc1cc(C)c(CN2CCN(C(=O)Cn3ccc(NC(=O)OCc4ccccc4)nc3=O)CC2)c(C)c1` was 2.72%.
Take `CCOP1(=O)C=C(C(C)(C)C)OC1c1ccc(F)cc1` (configuration not stated): the inhibition is -0.66%.
On to `CC1(C)CC(=O)C2=C(C1)NCN(CCCN1CCOCC1)C2`, for which the inhibition is -0.98%.
`COC(=O)N/N=C/c1c[n+]([O-])c2ccccc2[n+]1[O-]`: the inhibition was 5.75%.
Turning to `CC[C@]1(O)CC2CN(CCc3c([nH]c4ccccc34)[C@@](C(=O)OC)(c3cc4c(cc3OC)N(C=O)[C@H]3[C@@](O)(C(=O)OC)[C@H](OC(C)=O)[C@]5(CC)C=CCN6CC[C@]43[C@@H]65)C2)C1` (some centres not stated), the inhibition was 20.2%.
The value for `Oc1ccc2ccccc2c1N=Nc1nccs1` was 61.4% (active); that for `Oc1ccc(C2Nc3cccc4cccc(c34)N2)cc1` was 26.6%.
The value for `O=C(C1=C(O)C(=O)N(Cc2ccccc2)C1c1cccnc1)c1ccco1` (configuration not stated) was 2.72%; that for `CCN(CC)S(=O)(=O)c1ccc2[nH]c(=O)cc(C(=O)N(C)C3CCS(=O)(=O)C3)c2c1` (configuration not stated) was 7.4%; that for `CCN(CC(=O)Nc1ccccc1C(F)(F)F)C(=O)CSCc1c(C)noc1C` was -5.73%.
In the case of `COc1ccc(C2C=C(c3ccc(Br)cc3)Nc3nc(NS(C)(=O)=O)nn32)cc1` (configuration not stated), the inhibition was 175% (active).
The value for `O=C1c2ccccc2C(=O)c2c1cccc2N1CCN(C/C=C/c2ccccc2)CC1` was 13.8%.
The value for `O=C(NC1CCCCC1)N1CCc2[nH]c3ccccc3c2C1` was 7.44%; that for `COc1cccc(NC(=O)C2C(c3ccccc3)C2(Cl)Cl)c1` (configuration not stated) was 6.86%.
In the case of `COc1ccc(S(=O)(=O)N2CCCCC2)cc1NC(=O)c1cc([N+](=O)[O-])ccc1N1CCOCC1`, the inhibition was 3.68%.
The value for `CC(=O)Nc1cccc(C(=O)OCC(=O)c2ccc3c(c2)OCO3)c1` was 0.4%; that for `CCC(C)CN1CCC(CO)(Cc2ccccc2Cl)CC1` (configuration not stated) was 0.34%; that for `COc1ccc(N(CC(=O)NC2CCCCC2)S(=O)(=O)c2c(C)[nH]c(=O)[nH]c2=O)cc1` was 5.18%.
As to `CCOc1ccc(NC(=O)CCCCCN2C(=O)[C@@H]3Cc4ccccc4CN3C2=O)cc1`, the inhibition is 6.32%.
The value for `CCOC(=O)c1cc2n(c1N)-c1ccccc1C2=O` was 153% (active); that for `COc1cccc(NC(=S)N(CCc2c(C)[nH]c3ccccc23)Cc2ccco2)c1` was 4.2%.
The value for `CCOC(=O)N1CCN(Cc2nnc(-c3ccccc3Cl)o2)CC1` was 2.02%.
With `CCCC1=Nc2cc(C(=O)NCc3ccco3)ccc2Sc2ccccc21`, the inhibition was -1.97%.
Consider `CCCOc1ccc(Cl)cc1Nc1nc(NCCO)nc(N2CCCC2)n1`, for which the inhibition was 3.82%.
The value for `O=C(C1CCC1)N1CCN(S(=O)(=O)c2ccc([N+](=O)[O-])cc2)CC1` was -7.38%; that for `Fc1ccc(CNc2nc3ccccc3n3nnnc23)cc1` was 60.1% (active); that for `CC(OC(=O)c1ccc2noc(-c3ccccc3)c2c1)C(N)=O` (configuration not stated) was -8.19%.
The value for `C#CCNC(=O)[C@H](Cc1ccc(C(=O)c2ccccc2)cc1)NC(=O)OC(C)(C)C` was -1.48%.
The value for `CCCn1c(O)c(CN2CCCC(C)C2)c(C)c(C#N)c1=O` (configuration not stated) was 57.2% (active); that for `Cc1nc(-c2ccc(F)cc2)c(CC(=O)N2CCN(S(=O)(=O)c3ccc(F)cc3)CC2)s1` was -0.35%; that for `c1ccc(CSc2nnc(-c3ccco3)c(-c3ccco3)n2)cc1` was 82.3% (active).
As to `Cc1ccnc(NC(=O)CNC(=O)c2ccccc2)c1`, the inhibition is 6.08%.
Consider `COCCOC(=O)c1sc(=S)n(CCOC)c1N`, for which the inhibition was 105% (active).
Regarding `Cc1c(Nc2cc(N3CCCC(C)C3)c3nonc3c2[N+](=O)[O-])c(=O)n(-c2ccccc2)n1C` (configuration not stated), the inhibition was -0.42%.
As to `O=C(COC(=O)c1ncc(Cl)c(Cl)c1Cl)NC1CCS(=O)(=O)C1` (configuration not stated), the inhibition was -1.74%.
As for `CCCCNc1nc2ccccc2nc1NS(=O)(=O)c1cccs1`, the inhibition is 2.76%.
The value for `Cc1cc(C)c[n+](-c2nc3ccccc3nc2[N-]S(=O)(=O)c2cccs2)c1` was 3.38%.
The value for `CC(=O)c1ccc(N2C(=NC(=O)C(C)C)SC3CS(=O)(=O)CC32)cc1` (configuration not stated) was 2.13%; that for `COc1ccc(CNc2nnnn2C)cc1` was 2.94%.
The value for `C=CCNc1nnc(SCC(=O)N2CCCCC2)c2ccccc12` was 120% (active); that for `COc1ccc2nc(SCc3ccccc3)nc(C)c2c1` was 1.99%.
Turning to `COc1ccc(C2=CC(c3cccc(OC)c3)n3nnnc3N2)cc1` (configuration not stated), the inhibition was 37.5%.
The value for `COC(=O)CCCC1=CC2=CC(=O)C(C)(OC(=O)c3cccs3)C(=O)C2=CN1CC(C)C` (configuration not stated) was 14.8%; that for `O=C(CSc1ccccc1)Nc1cccc(S(=O)(=O)N2CCCCC2)c1` was -3.17%; that for `Cc1ccc(C(=O)NC(=S)Nc2ccc(N3CCOCC3)cc2)cc1` was 46.3% (active).
The value for `O=C(c1ccc(OC2CCN(C(=O)c3cccnc3)CC2)cc1)N1CCCCCC1` was 1.48%; that for `CC(=O)N1CCC(C(=O)OCc2ccc(Cl)cc2)(c2ccccc2)CC1` was 7.68%.
Turning to `COc1ccc(CN2CC(C(=O)NC3CCCCC3)CC2=O)cc1` (configuration not stated), the inhibition was 1.62%.
The value for `CC(C)(C)NC(=O)COC(=O)c1cc(Br)ccc1Cl` was -2.96%; that for `O=c1[nH]c(-c2ccccc2)c(-c2ccccc2)[nH]1` was 1.68%; that for `CC(C)c1ccc2oc(=O)cc(CN3CCN(Cc4ccccc4)CC3)c2c1` was -0.09%.
The value for `Cn1c2ccccc2c(=O)c2c(=O)n(Cc3ccco3)c(COc3ccccc3)nc21` was 60.6% (active); that for `CC1(NC(=O)CCS(=O)(=O)c2ccc(Cl)cc2)CCS(=O)(=O)C1` (configuration not stated) was -1.26%; that for `Cc1cc2ccccc2n1CCC(=O)O` was 49.7% (active).
The value for `CC1(OC(=O)C2CCCC2)C(=O)C=C2C=C(c3ccc(C#N)cc3)OC=C2C1=O` (configuration not stated) was 26.9%.
For the molecule `O=C(CC1N=C2c3ccccc3N=C(SCc3ccccc3Cl)N2C1=O)NCc1ccco1` (configuration not stated), the inhibition was 19.4%.
The value for `O=C(CNC(=O)C1COc2ccccc2O1)N/N=C/c1cc(Br)c(O)c(Br)c1` (configuration not stated) was 10.8%; that for `CN(C(=O)COC(=O)CNC(=O)C12CC3CC(CC(C3)C1)C2)c1ccccc1` was -5.29%.
With `Cc1cccc(OCC(=O)NCC(=O)N/N=C/c2ccc(N(C)C)cc2)c1`, the inhibition was 5.85%.
The value for `Fc1cccc(Cl)c1CSc1ccc(-c2ccco2)nn1` was 17.6%; that for `CCOC(=O)N1CCN(C(=O)C(C)NC(=O)c2ccco2)CC1` (configuration not stated) was -1.38%; that for `O=c1[nH]c(=O)c2nc3ccccc3nc2[nH]1` was 40.2% (active).
Turning to `O=c1[nH]c2ccc(S(=O)(=O)N3CCCC3)cc2[nH]1`, the inhibition is 5.45%.
The value for `Cc1ccc(C(=O)N/N=C\c2cc(Br)c(Br)o2)cn1` was 46% (active); that for `COc1ccc(-c2ccc(OC(=O)NC3CCS(=O)(=O)C3)cc2)cc1` (configuration not stated) was 5.93%.
Turning to `O=S(=O)([N-]c1nc2ccccc2nc1-[n+]1ccc(Cc2ccccc2)cc1)c1ccc(Br)s1`, the inhibition is 87.1% (active).
In the case of `CC[C@@H](C)[C@H](NC(=O)CCc1c(C)c2cc3c4c(oc3c(C)c2oc1=O)CCCC4)C(=O)O`, the inhibition is 8.32%.
The value for `CCN(CC)C(=O)CC(c1ccc2c(c1)OCO2)c1c(OC)cc(OC)c2c(-c3ccccc3)cc(=O)oc12` (configuration not stated) was 2.43%; that for `CCN(C(=O)CSc1ncnc2sccc12)c1c(N)n(Cc2ccccc2)c(=O)[nH]c1=O` was 0.53%; that for `COc1ccc(/C(N)=N/OC(=O)CCCc2ccccc2)cc1` was -1.09%.
The value for `CN(CC(=O)NC1CCN(Cc2ccccc2)CC1)S(=O)(=O)c1ccc(Cl)s1` was 3.17%; that for `Cc1cccc(-c2c(NC(=O)c3ccco3)oc3ccc(Cl)cc3c2=O)c1` was -4.25%; that for `Cc1cccn2c(=O)c3cc(C(=O)NCC4CCCO4)c(=N)n(Cc4ccc(F)cc4)c3nc12` (configuration not stated) was -4.4%.
As for `CN1C(=O)/C(=C\c2cc(Br)cs2)c2ccccc21`, the inhibition was -0.58%.
The value for `CCCCn1c(N)c(N(CC(C)C)C(=O)c2ccc(-n3c(C)ccc3C)cc2)c(=O)[nH]c1=O` was -0.69%; that for `CCOC(=O)C(CC)/C(C)=N\NC(=O)c1cccc(C)c1` (configuration not stated) was -4.82%; that for `Cc1[nH]c2ccccc2c1C(=O)CN1CCCC(C)C1` (configuration not stated) was -7.18%.
The value for `COc1ccc(OC)c2[nH]c(=O)c(CCNC(=O)C(=O)c3c[nH]c4ccccc34)cc12` was 7.82%.
With `COc1cccc(C2Nc3cccc4cccc(c34)N2)c1`, the inhibition is 22.2%.
On to `CCOC(=O)c1c(NC(=O)/C=C/c2ccco2)sc(C)c1C`, for which the inhibition was -7.18%.
Turning to `COC(=O)C1=C(C)Nc2ncnn2C1c1ccco1` (configuration not stated), the inhibition is 9.97%.
The value for `O=C(NCCSCc1ccccc1)c1ccc(Cl)c(S(=O)(=O)N2CCOCC2)c1` was 1.14%; that for `O=C(COC(=O)Cn1cnc2ccccc21)Nc1cccc2c1C(=O)c1ccccc1C2=O` was 155% (active).
The value for `COC(=O)/C=C\C(=O)Nc1cccc([N+](=O)[O-])c1` was 2.27%.
